MITF inhib = inhibitors of MITF | TRPM1 promoter luciferase, luminescence, 24 h | AID 2240 | hit rate 0.28% among 37,000 | inhibition, % (no concentration beside the values); in the data active = inhibition above about 85%; inconclusive = no clear call, values can overlap the other calls; inactive = below about 68%;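 note: human melanocyte line stably carrying TRPM1 promoter luciferase reporter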
NOMO-1 viab = STK33 inhibitor candidate reducing NOMO-1 cell viability; NOMO-1 AML viability, CellTiter-Glo luminescence, 72 h; inhibition, % (no concentration beside the values); hit rate 7.5% among 37,000; AID 2330; in the data active = inhibition above about 80%; inconclusive = no clear call, values can overlap the other calls
PD-1 reverse act = activators reversing PD-1 mediated T-cell inhibition | primary human CD4 T cells, PD-L1 beads, CellTiter-Glo 96 h | activation, % (concentration not given with the values) | 29,000 tested, under 10 active | AID 2316; call rule not given here
YB-1 expression = YB-1 expression inhibition. U2OS, qRT-PCR YB-1 vs CDIP delta delta Cp, 16 h; active compounds read high; zero = DMSO, each unit about twofold. delta delta Cp (YB-1 minus CDIP) (test concentration not listed). hit rate 0.37% among 30,000. AID 434959;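 active = delta delta Cp rounded down to an integer at or above 3, about 3 SD of DMSO wells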;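 note: higher means less YB-1 transcript or more CDIP transcript relative to DMSO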
Shh pathway inh = blocks Sonic Hedgehog signaling. Shh-LIGHT2 Gli-luciferase reporter, 30 h. inhibition, % (concentration not given with the values). hit rate 2.1% among 22,000;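 active = mean inhibition across valid replicates above about 65%, limit read from the data; inconclusive = mean under the limit, yet half or more replicates past it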;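 note: pathway switched on by Shh-conditioned medium diluted 1 in 25 in low serum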
Of the large screens only hits and unclear results are named; the others gave an inactive call. This is a sample that favours compounds with a hit; in the whole collection about 7.4% have one here.

COc1ccc(CCNC(=O)c2ccccc2Sc2ccccc2C#N)cc1OC	none (no result: PD-1 reverse act, YB-1 expression, Shh pathway inh)
C[C@@H]1CN([C@@H](C)CO)C(=O)Cc2cc(NS(=O)(=O)c3ccccc3)ccc2O[C@@H]1CN(C)C(=O)Nc1cccc2ccccc12	none
Cc1noc(C)c1NC(=O)N(C)C[C@@H]1Oc2ccc(NC(=O)Nc3ccc4c(c3)OCO4)cc2CC(=O)N([C@@H](C)CO)C[C@@H]1C	none (no result: Shh pathway inh)
COc1cc(O)c(C(=O)c2c(C)cc(O)cc2OC)c(O)c1	NOMO-1 viab 121
COc1ccc(S(=O)(=O)N(C)C[C@@H]2Oc3ccc(NC(=O)Nc4ccc(C(F)(F)F)cc4)cc3C(=O)N([C@@H](C)CO)C[C@H]2C)cc1	none (no result: Shh pathway inh)
CC1(C)CC(=O)C2=C(C1)Nc1ccccc1N(C(=O)C(F)(F)F)C2c1ccc(Cl)cc1Cl (centres undefined)	NOMO-1 viab 87
C[C@H]1CN([C@@H](C)CO)C(=O)c2cccc(NC(=O)CCCCCC(=O)Nc3ccccc3N)c2O[C@H]1CN(C)S(=O)(=O)c1ccccc1	none (no result: Shh pathway inh)
C[C@@H]1CN([C@H](C)CO)C(=O)CCCn2nncc2CO[C@@H]1CN(C)C(=O)Nc1ccccc1C(F)(F)F	none (no result: MITF inhib, NOMO-1 viab, PD-1 reverse act, Shh pathway inh)
O=C(O)c1cccc(COc2ccc(CO)cc2Br)c1	MITF inhib inconclusive (no result: YB-1 expression, Shh pathway inh)
O=S(=O)(NCC1COc2ccccc2O1)c1ccc(S(=O)(=O)c2ccccc2)s1 (centres undefined)	none
CCC1c2[nH]c3ccccc3c2CCN1C(=O)c1ccc(Cl)cc1 (centres undefined)	NOMO-1 viab 84
Cc1cc(C)cc(-n2c(C)cc(/C=C3\SC(=O)NC3=O)c2C)c1	none (no result: Shh pathway inh)
CC(=O)Nc1ccccc1NC(=O)CN1C(=O)c2ccccc2C1=O	none (no result: YB-1 expression, Shh pathway inh)
Cn1c(SCC(=O)N2CCN(Cc3ccccc3)CC2)nnc1-c1ccncc1	none (no result: YB-1 expression, Shh pathway inh)
O=C(/C=C/c1ccc(O)cc1)O[C@@H]1CC(O)(C(=O)O)C[C@@H](OC(=O)/C=C/c2ccc(O)cc2)C1O (some centres undefined)	none
COc1ccc(S(=O)(=O)Nc2ccc3c(c2)C(=O)N([C@@H](C)CO)C[C@@H](C)[C@@H](CN(C)Cc2ccc(C(F)(F)F)cc2)O3)cc1	NOMO-1 viab 115
CC1=C(C/C=N/NC(=O)c2ccccn2)C(C)(C)CCC1	none (no result: MITF inhib, NOMO-1 viab, PD-1 reverse act, Shh pathway inh)
C[C@@H]1CN([C@@H](C)CO)C(=O)Cc2cc(N(C)C)ccc2O[C@@H]1CN(C)Cc1ccc(Oc2ccccc2)cc1	NOMO-1 viab 106 (no result: PD-1 reverse act)
C[C@@H]1CN([C@H](C)CO)C(=O)c2cccc(NC(=O)Nc3ccccc3)c2O[C@H]1CN(C)Cc1ccc(Cl)c(Cl)c1	NOMO-1 viab 106.4
COC(=O)c1ccccc1NC(=O)C(C)Oc1ccc2c(C)cc(=O)oc2c1 (centres undefined)	NOMO-1 viab 89 (no result: PD-1 reverse act, YB-1 expression, Shh pathway inh)
C[C@H]1CN([C@@H](C)CO)C(=O)Cc2cc(NS(=O)(=O)c3cn(C)cn3)ccc2O[C@H]1CN(C)C(=O)NC1CCCCC1	none
COC(=O)c1c(NC(=O)CSc2ncn[nH]2)sc2c1CCCC2	none (no result: YB-1 expression, Shh pathway inh)
COC(=O)c1cc(NC(=O)CC2Sc3ccccc3NC2=O)cc(C(=O)OC)c1 (centres undefined)	NOMO-1 viab 113.4 (no result: PD-1 reverse act, YB-1 expression, Shh pathway inh)
CC(CO)(CO)NS(=O)(=O)c1ccccc1	none
COc1ccc(NC(=O)Nc2ccc3c(c2)C(=O)N([C@@H](C)CO)C[C@@H](C)[C@@H](CN(C)C(=O)Nc2cccc4ccccc24)O3)cc1	none
C[C@@H]1CN([C@H](C)CO)C(=O)Cc2cc(NC(=O)Nc3ccc(C(F)(F)F)cc3)ccc2O[C@H]1CN(C)S(=O)(=O)c1ccccc1	none
C[C@H](CO)N1C[C@H](C)[C@@H](CN(C)Cc2ccc(C(F)(F)F)cc2)Oc2c(NC(=O)C3CCCCC3)cccc2C1=O	NOMO-1 viab 99
c1ccc2[nH]c(-c3nc4ccccc4s3)nc2c1	MITF inhib 86, NOMO-1 viab 127
Brc1ccccc1-c1nc2ccccc2c2nc3ccccc3n12	none
CCCCC(=O)/C=C/n1c(=S)oc2ccccc21	NOMO-1 viab 133.3 (no result: Shh pathway inh)
CC(C)(C)c1cc(C(F)(F)F)c(C#N)c(SCC(=O)Nc2sc3c(c2C#N)CCCC3)n1	NOMO-1 viab 97 (no result: PD-1 reverse act, YB-1 expression, Shh pathway inh)
CC(C)(C)c1ccc(C(=O)N2CCN(c3ccc([N+](=O)[O-])c(NCc4cccnc4)c3)CC2)cc1	MITF inhib inconclusive, NOMO-1 viab 111 (no result: YB-1 expression, Shh pathway inh)
Cc1ccc(S(=O)(=O)N(C)C[C@@H]2Oc3ccc(NC(=O)Nc4ccc5c(c4)OCO5)cc3CC(=O)N([C@H](C)CO)C[C@H]2C)cc1	none
C[C@@H]1CN([C@@H](C)CO)C(=O)c2cc(NC(=O)Nc3ccccc3)ccc2O[C@@H]1CN(C)Cc1ccc(C(F)(F)F)cc1	NOMO-1 viab 97.5
C[C@H]1CN([C@@H](C)CO)C(=O)c2cc(NC(=O)Nc3ccc(C(F)(F)F)cc3)ccc2O[C@@H]1CN(C)Cc1ccc(Oc2ccccc2)cc1	none (no result: Shh pathway inh)
COc1ccc(OC)c(C(=O)CSc2nnc(-c3ccccc3F)n2-c2ccccc2)c1	none (no result: YB-1 expression, Shh pathway inh)
C[C@H](CO)N1C[C@H](C)[C@H](CN(C)Cc2ccc3c(c2)OCO3)Oc2ccc(NS(=O)(=O)c3ccc(F)cc3)cc2C1=O	NOMO-1 viab 112
C[C@H]1CN([C@@H](C)CO)C(=O)c2cc(NS(=O)(=O)c3ccc(Cl)cc3)ccc2O[C@@H]1CN(C)Cc1ccc(C(F)(F)F)cc1	NOMO-1 viab 111
C[C@H]1CN([C@@H](C)CO)C(=O)c2cc(NC(=O)Nc3ccc(C(F)(F)F)cc3)ccc2O[C@H]1CN(C)Cc1ccccc1	NOMO-1 viab 102.6 (no result: Shh pathway inh)
Cc1ccc(-c2csc3nnc(SCC(=O)c4ccc(Cl)c(Cl)c4)n23)cc1	NOMO-1 viab 103 (no result: YB-1 expression, Shh pathway inh)
CN1C(=O)c2ccccc2-n2c(nc3ccccc3c2=O)[C@@]12O[C@H]2c1ccccc1	NOMO-1 viab 104
CCOC(=O)CNC(=O)c1cc(-c2ccccn2)nc2c(C)c(Cl)ccc12	NOMO-1 viab 97 (no result: PD-1 reverse act, YB-1 expression, Shh pathway inh)
O=C(N/N=C/c1ccc[nH]1)c1ccccc1O	none (no result: MITF inhib, NOMO-1 viab, PD-1 reverse act, Shh pathway inh)
O=C1c2ccccc2C(=O)N1OS(=O)(=O)c1cccc2cccnc12	NOMO-1 viab 127 (no result: YB-1 expression, Shh pathway inh)
C[C@H]1CN([C@@H](C)CO)C(=O)Cc2cc(NC(=O)Nc3ccc(C(F)(F)F)cc3)ccc2O[C@H]1CN(C)Cc1ccc(-c2ccccc2)cc1	NOMO-1 viab 128
COc1ccc(C(=O)C(C)Oc2ccc(NC(=O)c3cccc(OC)c3)cc2)cc1 (centres undefined)	NOMO-1 viab 125 (no result: YB-1 expression, Shh pathway inh)
C[C@@H]1CN([C@@H](C)CO)C(=O)Cc2cc(NC(=O)CCCCCC(=O)Nc3ccccc3N)ccc2O[C@@H]1CN(C)Cc1ccncc1	none (no result: Shh pathway inh)

Bioassay records as filed in PubChem BioAssay.
